HIF-2a block = blocks HIF-2a reporter activity; 786-0 RCC cells HIF-2a reporter, luciferase luminescence, overnight; inhibition, % at 18.8 µM; 360,000 tested, 0.72% active;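 active means inhibition of the luminescence signal of 40% or more relative to plate controls, in a single-dose primary screen at 18.75 µM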
Shn3 3UTR inh = inhibitors of Schnurri-3 3'UTR reporter in osteoblasts | Clone20 osteoblast Shn3 3'UTR firefly luciferase, 24 h | inhibition, % at 12.5 µM | 360,000 tested, 0.52% active;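 active means mean inhibition of at least 75% with every replicate also reaching 75%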;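 further: 0% = median of neutral control wells and 100% = pilot-screen positive control compound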
CF NFkB block = blocks PAF-induced NF-kB reporter in cystic fibrosis cells; KKLEB NF-kB-GFP reporter, GFP fluorescence overnight; AID 588850; inhibition, % at 5 µM; 360,000 tested, 0.86% active;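 active means at least 50% inhibition at 5 µM, scaled per plate between neutral and stimulator controls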;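 further: PAF is a Pseudomonas aeruginosa culture filtrate used as stimulus; plate controls were PAF-stimulated DMSO wells for no effect and unstimulated DMSO wells for full effect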
KKLEB cytotox = CF airway cell cytotoxicity counter-screen. 360,000 tested, 0.36% active. activity change (cytotoxicity), % at 5 µM. KKLEB CF airway cells viability, ATPlite luminescence, overnight; hits give low values; cells stimulated with P. aeruginosa culture filtrate. AID 602141;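 active means corrected activity change at or below -50% at 5 µM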
Peg3 prom inh = Peg3 promoter activity inhibition. inhibition, % at 20 µM. HeLa PEG-Prom luciferase reporter, luminescence, overnight. 360,000 tested, 1.7% active;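 active means inhibition of at least 50% at 20 µM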
MITF TRPM1 inh = inhibitors of MITF-driven TRPM1 promoter in melanoma cells; SK-MEL-5 TRPM1 promoter luciferase, 24 h; AID 488899; inhibition, % at 12.5 µM; 330,000 tested, 0.83% active;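 active means mean inhibition across replicates of 60% or more, whatever share of single replicates reaches that level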
Numbers without * were called inactive; . = not tested or not shown; ! = not active in a repeat. Shown are actives, neighbours in structure and some others; about 2.8% of the full set was active somewhere.

SMILES	HIF-2a block	Shn3 3UTR inh	CF NFkB block	KKLEB cytotox	Peg3 prom inh	MITF TRPM1 inh
COc1ccc(OC)c(NC(=O)COC(=O)CCc2ccc(S(=O)(=O)N3CCOCC3)cc2)c1	-11	-12	-9	-2	-18	-7
COc1ccc(-c2nnc(NC(=O)c3ccc(S(=O)(=O)N4CCCc5ccccc54)cc3)o2)cc1	19	40	5	-3	53*	30
CCN(Cc1ccccc1)C(=O)c1cc(-c2ccc(OC)c(OC)c2)nc2ccccc12	11	12	-35	-8	49	-2
O=C(NCc1ccccc1Cl)c1ccc(S(=O)(=O)N2CCCC2)cc1	16	-7	9	-11	52*	-1
C[C@@H]1CN([C@H](C)CO)C(=O)c2cc(NS(=O)(=O)c3ccc(F)cc3)ccc2O[C@@H]1CN(C)Cc1ccc(Cl)c(Cl)c1	-15	18	-4	13	52*	0
COc1ccc(CN2CCNC(=O)C2CC(=O)N(C)C2CCOCC2)c(F)c1 (stereo not drawn)	12	-8	-5	8	-11	-1
Cc1ccc(-c2cc(C(=O)Nc3sc4c(c3C(=O)NCc3ccco3)CCC4)[nH]n2)c(O)c1	16	13	15	-22	35	-3
CC(Nc1c([N+](=O)[O-])c(=O)oc2ccccc12)C(Cl)c1ccccc1 (stereo not drawn)	25	5	-8	4	50*	38
CCOC(=O)c1ccc(NC(=O)c2nc[nH]c2C(=O)NCCCCNC(=O)c2[nH]cnc2C(=O)Nc2ccc(C(=O)OCC)cc2)cc1	1	45	45	-36	97*	27
CCCS(=O)(=O)N1CCN(C(=O)c2cccc(OC)c2)CC1	21	-15	13	-7	6	-10
C[C@H](CO)N1C[C@H](C)[C@@H](CN(C)S(=O)(=O)c2ccccc2)Oc2c(NC(=O)NC3CCCCC3)cccc2C1=O	9	7	-5	-16	3	.
O=C1C=C(Nc2ccc(F)cc2)c2ccccc2C1=O	-32	8	82*	-19	12	97*
CCc1nc2ccc(C(=O)NCCCn3ccnc3)cn2c1N(C)CCCc1ccccc1	9	-2	-1	-5	11	.
COC(=O)c1sc(NC(=O)C2c3ccccc3Oc3ccccc32)c(C(=O)OC)c1C	17	81	23	-20	-76	7
CCN(CC)c1ccc2cc(-c3nc4ccccc4[nH]3)c(=O)oc2c1	-148	49	-163	-90*	70*	79*
Cc1ccc(C(C)C)c(OCc2ccc(C(=O)N/N=C/c3cccc(O)c3O)cc2)c1	71*	94*	25	1	14	83*
NC(CCc1ccccc1)c1csc(NC(=O)Nc2cccc(C(F)(F)F)c2)n1 (stereo not drawn)	6	63	16	-6	95*	.
O=S(=O)(Nc1cc(Sc2ncn[nH]2)c(O)c2ccccc12)c1ccccc1	3	93*	79*	7	-5	40
COc1cc(NC(=O)CSc2ncnc3c2cnn3Cc2ccccc2)cc(OC)c1	21	12	18	-14	21	0
COc1cc(C(=O)NCC(c2ccco2)N2CCCC2)ccc1OCc1ccc(Cl)cc1Cl (stereo not drawn)	-2	11	37	-19	56*	.
COc1cc(OC)cc(-c2sc3ccc(OC)cc3c2C#CC2(N)CCCCC2)c1	0	-4	33	-29	95*	-4
Cc1ccc(-c2nnn(CC(=O)N(Cc3cccs3)C(C(=O)NC3CCCC3)c3ccncc3)n2)cc1 (stereo not drawn)	-17	7	4	-21	9	73*
COc1ccc(CN(C)CCCn2cnc3c(OC)ncnc32)cc1OC	-5	2	3	-4	9	.
O=c1c(Cl)c(NCCCO)cnn1-c1nc2ccccc2[nH]1	-99	10	-7	5	99*	5
NS(=O)(=O)c1ccc(N/N=C/c2cn(-c3ccccc3)nc2-c2cccs2)c([N+](=O)[O-])c1	0	73	88*	-82*	-1	-6
SMILES	HIF-2a block	Shn3 3UTR inh	CF NFkB block	KKLEB cytotox	Peg3 prom inh	MITF TRPM1 inh
CC(C)(CC(=O)O)CC(=O)NNc1ncccc1C#N	13	-8	12	-12	3	5
CN1CCc2c(sc(NC(=O)c3ccco3)c2C(N)=O)C1	-53	-15	0	0	-34	-12
CCC(=O)NC1=C(Cl)C(=O)C(NC(=O)CC)=C(Cl)C1=O	96*	17	37	-2	81*	23
O=C(NC12CC3CC(CC(C3)C1)C2)N1CCN(C(=O)c2ccco2)CC1	-34	-3	15	1	-18	-3
CCOC(=O)c1c(CSC(=N)N)n(C)c2cc(Br)c(OC(C)=O)cc12	3	-21	0	27	-7	19
Oc1cc(NCc2ccc(Cl)cc2)cc2cccnc12	10	10	20	10	-1	13
CCOC(=O)CSc1nc2ccccc2c(=O)n1CC1COc2ccccc2O1 (stereo not drawn)	23	12	-8	2	18	-6
COc1ccc(NS(=O)(=O)c2cccs2)cc1S(=O)(=O)N1CCOCC1	2	17	-6	0	13	10
Cc1c(O)cccc1C(=O)N[C@@H](CSc1ccccc1)[C@H](O)CN1C[C@H]2CCCC[C@H]2C[C@H]1C(=O)NC(C)(C)C	-18	16	16	-13	77*!	-5
CC(C)CCNC(=O)C(c1ccncc1)N(Cc1cccs1)C(=O)Cn1nnc(-c2ccc(F)cc2)n1 (stereo not drawn)	22	48	15	-39	12	76*
CC(O)c1nc2ccccc2n1C/C=C/c1ccccc1 (stereo not drawn)	3	-23	10	13	12	8
COc1cccc2c1C(=O)c1c(O)c3c(c(O)c1C2=O)C[C@@](O)(C(C)=O)C[C@@H]3O[C@H]1C[C@H](N)[C@H](O)[C@H](C)O1	26	96*	66*	-47	89*	96*
COc1ccc(NS(=O)(=O)c2cc(NC(=O)/C=C/c3cccs3)ccc2N2CCOCC2)cc1	16	14	-19	-9	50*	7
Cc1ccc(C(=O)O/N=C(\N)c2ccccn2)cc1C	-6	45	1	-12	76*	52
O=C(N/N=C/c1ccccn1)c1cc([N+](=O)[O-])cc([N+](=O)[O-])c1	14	-5	-5	-6	12	67*
Cc1nn(CCc2nn[nH]n2)c2nc(-c3ccc(C4CCCCC4)cc3)cc(C(F)(F)F)c12	12	9	76*	-57*	24	13
CCN1C(=O)[C@H]2[C@@H](c3ccc(C)cc3)N[C@]3(CCCN(Cc4ccco4)C3=O)[C@H]2C1=O	0	-8	11	6	11	.
O=C(CSc1n[nH]c(-c2ccccn2)n1)Nc1ccc(Cl)cc1	16	76	10	-1	53*	22

Source: PubChem BioAssay (several laboratories)
